# Assays:
# Assay in all cases: DAPPL (digital affinity profiling via proximity ligation, sequencing); 10 mM Tris-HCl pH 7.5, 50 mM NaCl, 1 mM DTT, 4% glycerol, room temperature, 30 min; GST-TFs on glutathione beads, 16-mer random dsDNA library, 0.1% formaldehyde crosslink after washing; high values mean tight binding
# FEV = target: T1, FEV (Homo sapiens, UniProt Q99581 1-238); conditions: protein: recombinant; tags: N-terminal GST; dsDNA, one strand shown
# T1 sequence: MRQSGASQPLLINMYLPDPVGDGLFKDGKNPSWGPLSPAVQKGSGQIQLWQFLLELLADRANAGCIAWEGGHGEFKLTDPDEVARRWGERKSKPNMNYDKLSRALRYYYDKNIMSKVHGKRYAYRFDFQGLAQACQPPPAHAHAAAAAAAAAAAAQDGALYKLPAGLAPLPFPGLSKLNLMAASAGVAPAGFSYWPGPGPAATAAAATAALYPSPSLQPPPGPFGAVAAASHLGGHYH
# Procedure, shortened: (§1)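 After expression in yeast as GST fusions, human transcription factors were bound to glutathione beads, DNA-barcoded and mixed with a tag-only sample. The pools were incubated with 200 nmole of a 16-mer random double-stranded DNA library in Tris/NaCl/DTT/glycerol buffer (30 min, room temperature), washed and crosslinked with 0.1% formaldehyde. Proximity ligation with BsaI/T4 ligase ran for 1 h at 37 °C, before PCR amplification and sequencing on an Illumina NextSeq500. Binding signal is a hexamer's read frequency for a factor divided by its frequency for the tag-only sample.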
# ETV5 = ETV5 (Homo sapiens, UniProt P41161 1-510); conditions: protein: recombinant; tags: N-terminal GST; dsDNA, one strand shown
# ETV5, sequence (P41161 whole entry): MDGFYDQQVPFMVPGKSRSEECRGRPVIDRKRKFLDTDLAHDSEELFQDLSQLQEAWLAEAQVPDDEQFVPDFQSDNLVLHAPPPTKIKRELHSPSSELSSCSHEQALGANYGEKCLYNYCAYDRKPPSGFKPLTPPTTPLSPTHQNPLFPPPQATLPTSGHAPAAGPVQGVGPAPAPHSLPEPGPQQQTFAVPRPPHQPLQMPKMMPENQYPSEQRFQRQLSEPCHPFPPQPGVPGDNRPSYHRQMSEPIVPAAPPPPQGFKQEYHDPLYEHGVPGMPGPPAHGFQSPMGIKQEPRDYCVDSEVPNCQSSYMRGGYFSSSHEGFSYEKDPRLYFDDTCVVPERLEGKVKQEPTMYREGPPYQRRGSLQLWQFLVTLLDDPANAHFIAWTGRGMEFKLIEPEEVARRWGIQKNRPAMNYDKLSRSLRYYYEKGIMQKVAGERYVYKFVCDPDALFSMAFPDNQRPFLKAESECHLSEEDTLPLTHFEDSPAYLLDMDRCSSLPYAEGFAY
# Procedure, shortened: as §1
# HSF1 = HSF1 (Homo sapiens, UniProt Q00613 1-529); conditions: protein: recombinant; tags: N-terminal GST; chain copies: 3; dsDNA, one strand shown
# HSF1, sequence (Q00613 whole entry): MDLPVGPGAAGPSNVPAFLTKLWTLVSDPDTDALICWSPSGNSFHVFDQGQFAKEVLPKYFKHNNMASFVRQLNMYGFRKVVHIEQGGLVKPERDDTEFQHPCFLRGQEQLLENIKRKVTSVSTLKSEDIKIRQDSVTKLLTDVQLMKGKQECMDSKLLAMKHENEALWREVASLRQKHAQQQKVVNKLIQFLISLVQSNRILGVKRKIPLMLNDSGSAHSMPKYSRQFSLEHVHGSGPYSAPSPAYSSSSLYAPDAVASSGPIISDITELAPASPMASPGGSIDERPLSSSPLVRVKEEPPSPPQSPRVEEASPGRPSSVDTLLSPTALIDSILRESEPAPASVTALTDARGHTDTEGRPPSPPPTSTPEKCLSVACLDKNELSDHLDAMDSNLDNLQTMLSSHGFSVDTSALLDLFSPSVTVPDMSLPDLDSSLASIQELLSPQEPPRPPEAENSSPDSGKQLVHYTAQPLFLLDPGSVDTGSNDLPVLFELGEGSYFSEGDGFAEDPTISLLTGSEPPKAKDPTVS
# Procedure, shortened: as §1
# SPIC = target: T2, SPIC (Homo sapiens, UniProt Q8N5J4 1-248); conditions: protein: recombinant; tags: N-terminal GST; dsDNA, one strand shown
# T2 sequence: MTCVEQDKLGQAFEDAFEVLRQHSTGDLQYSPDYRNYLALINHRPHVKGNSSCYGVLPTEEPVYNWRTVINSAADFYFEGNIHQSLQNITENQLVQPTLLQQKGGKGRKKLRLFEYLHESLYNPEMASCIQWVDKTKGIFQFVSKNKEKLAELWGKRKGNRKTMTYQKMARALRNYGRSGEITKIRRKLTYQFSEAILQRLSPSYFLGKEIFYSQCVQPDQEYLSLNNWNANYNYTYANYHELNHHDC
# Procedure, shortened: as §1
# ELF4 = ELF4 (Homo sapiens, UniProt Q99607 1-663); conditions: protein: recombinant; tags: N-terminal GST; dsDNA, one strand shown
# ELF4, sequence (Q99607 whole entry): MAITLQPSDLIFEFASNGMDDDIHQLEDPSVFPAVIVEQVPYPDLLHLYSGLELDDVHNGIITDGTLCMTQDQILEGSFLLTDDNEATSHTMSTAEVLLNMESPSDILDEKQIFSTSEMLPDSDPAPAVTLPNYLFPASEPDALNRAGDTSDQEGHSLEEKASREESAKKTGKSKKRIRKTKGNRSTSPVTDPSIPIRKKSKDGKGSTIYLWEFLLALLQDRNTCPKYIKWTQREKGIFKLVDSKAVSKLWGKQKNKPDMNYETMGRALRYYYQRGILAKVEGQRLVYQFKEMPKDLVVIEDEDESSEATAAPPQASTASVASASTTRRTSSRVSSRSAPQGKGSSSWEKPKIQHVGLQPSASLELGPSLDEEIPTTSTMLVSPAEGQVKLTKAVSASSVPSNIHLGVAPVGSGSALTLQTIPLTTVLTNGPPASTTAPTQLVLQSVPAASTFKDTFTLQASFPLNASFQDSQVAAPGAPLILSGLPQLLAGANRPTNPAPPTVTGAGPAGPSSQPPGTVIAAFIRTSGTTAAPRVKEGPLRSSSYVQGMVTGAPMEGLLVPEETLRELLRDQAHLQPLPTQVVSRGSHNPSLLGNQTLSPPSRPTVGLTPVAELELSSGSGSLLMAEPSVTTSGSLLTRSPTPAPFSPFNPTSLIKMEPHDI
# Procedure, shortened: as §1
# ELK4 = target: T3, ELK4 (Homo sapiens, UniProt P28324-2 1-405); conditions: protein: recombinant; tags: N-terminal GST; dsDNA, one strand shown
# T3 sequence: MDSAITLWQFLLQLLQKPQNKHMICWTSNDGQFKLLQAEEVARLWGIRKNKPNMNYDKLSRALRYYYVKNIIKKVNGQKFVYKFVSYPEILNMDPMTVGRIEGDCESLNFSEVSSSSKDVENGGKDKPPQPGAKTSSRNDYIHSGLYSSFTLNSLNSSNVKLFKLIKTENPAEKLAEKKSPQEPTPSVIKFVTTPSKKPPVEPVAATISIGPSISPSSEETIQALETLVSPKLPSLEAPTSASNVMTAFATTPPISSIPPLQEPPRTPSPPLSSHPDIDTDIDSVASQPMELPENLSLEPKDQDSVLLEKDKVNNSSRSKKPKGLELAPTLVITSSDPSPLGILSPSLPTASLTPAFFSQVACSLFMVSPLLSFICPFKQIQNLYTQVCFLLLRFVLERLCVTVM
# Procedure, shortened: as §1
# ETV2 = target: T4, ETV2 (Homo sapiens, UniProt O00321 1-342); conditions: protein: recombinant; tags: N-terminal GST; dsDNA, one strand shown
# T4 sequence: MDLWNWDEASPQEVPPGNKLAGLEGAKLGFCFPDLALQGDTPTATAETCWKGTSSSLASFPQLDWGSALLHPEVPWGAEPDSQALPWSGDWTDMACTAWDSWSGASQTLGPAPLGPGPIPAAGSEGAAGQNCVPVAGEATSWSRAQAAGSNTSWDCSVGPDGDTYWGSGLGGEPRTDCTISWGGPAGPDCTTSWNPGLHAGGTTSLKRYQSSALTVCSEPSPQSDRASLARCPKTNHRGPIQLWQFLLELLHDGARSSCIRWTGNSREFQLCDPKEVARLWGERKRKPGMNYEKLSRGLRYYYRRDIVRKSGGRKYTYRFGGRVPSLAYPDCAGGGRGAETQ
# Procedure, shortened: as §1
# ELF3 = target: T5, ELF3 (Homo sapiens, UniProt P78545 1-371); conditions: protein: recombinant; tags: N-terminal GST; dsDNA, one strand shown
# T5 sequence: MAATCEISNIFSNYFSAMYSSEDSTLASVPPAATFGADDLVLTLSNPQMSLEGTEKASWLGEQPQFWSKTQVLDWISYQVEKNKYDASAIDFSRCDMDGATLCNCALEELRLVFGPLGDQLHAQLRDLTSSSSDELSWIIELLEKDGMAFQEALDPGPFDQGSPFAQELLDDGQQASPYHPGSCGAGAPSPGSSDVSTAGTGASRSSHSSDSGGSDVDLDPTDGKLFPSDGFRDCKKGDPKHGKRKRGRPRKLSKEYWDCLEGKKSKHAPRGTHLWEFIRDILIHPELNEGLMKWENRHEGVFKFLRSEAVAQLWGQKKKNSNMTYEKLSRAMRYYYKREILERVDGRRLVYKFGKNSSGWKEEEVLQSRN
# Procedure, shortened: as §1
# CRX = CRX (Homo sapiens, UniProt O43186 1-299); conditions: protein: recombinant; tags: N-terminal GST; dsDNA, one strand shown
# CRX, sequence (O43186 whole entry): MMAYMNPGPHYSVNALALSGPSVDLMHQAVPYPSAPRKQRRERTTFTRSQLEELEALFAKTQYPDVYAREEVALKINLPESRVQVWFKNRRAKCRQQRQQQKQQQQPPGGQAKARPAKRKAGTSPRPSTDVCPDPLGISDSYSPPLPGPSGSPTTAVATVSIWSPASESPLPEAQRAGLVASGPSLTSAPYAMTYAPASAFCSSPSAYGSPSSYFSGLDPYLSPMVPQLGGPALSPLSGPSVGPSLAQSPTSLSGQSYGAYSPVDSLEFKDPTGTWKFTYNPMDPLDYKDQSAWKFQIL
# Procedure, shortened: as §1
# ETV1 = ETV1 (Homo sapiens, UniProt P50549 1-477); conditions: protein: recombinant; tags: N-terminal GST; dsDNA, one strand shown
# ETV1, sequence (P50549 whole entry): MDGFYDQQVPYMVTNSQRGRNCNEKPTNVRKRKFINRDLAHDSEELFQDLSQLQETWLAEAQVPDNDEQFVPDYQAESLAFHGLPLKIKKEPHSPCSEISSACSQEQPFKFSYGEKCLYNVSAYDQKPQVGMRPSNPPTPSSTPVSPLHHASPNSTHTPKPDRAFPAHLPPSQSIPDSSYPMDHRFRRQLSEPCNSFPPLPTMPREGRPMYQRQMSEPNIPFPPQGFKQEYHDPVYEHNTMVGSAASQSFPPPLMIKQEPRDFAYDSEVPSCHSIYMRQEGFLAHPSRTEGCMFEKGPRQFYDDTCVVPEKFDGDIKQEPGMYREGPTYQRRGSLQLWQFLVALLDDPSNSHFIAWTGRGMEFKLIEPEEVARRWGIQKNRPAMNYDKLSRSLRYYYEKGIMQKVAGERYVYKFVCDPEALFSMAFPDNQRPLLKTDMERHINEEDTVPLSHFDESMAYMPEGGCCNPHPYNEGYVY
# Procedure, shortened: as §1
# ERF = target: T6, ERF (Homo sapiens, UniProt P50548 1-548); conditions: protein: recombinant; tags: N-terminal GST; dsDNA, one strand shown
# T6 sequence: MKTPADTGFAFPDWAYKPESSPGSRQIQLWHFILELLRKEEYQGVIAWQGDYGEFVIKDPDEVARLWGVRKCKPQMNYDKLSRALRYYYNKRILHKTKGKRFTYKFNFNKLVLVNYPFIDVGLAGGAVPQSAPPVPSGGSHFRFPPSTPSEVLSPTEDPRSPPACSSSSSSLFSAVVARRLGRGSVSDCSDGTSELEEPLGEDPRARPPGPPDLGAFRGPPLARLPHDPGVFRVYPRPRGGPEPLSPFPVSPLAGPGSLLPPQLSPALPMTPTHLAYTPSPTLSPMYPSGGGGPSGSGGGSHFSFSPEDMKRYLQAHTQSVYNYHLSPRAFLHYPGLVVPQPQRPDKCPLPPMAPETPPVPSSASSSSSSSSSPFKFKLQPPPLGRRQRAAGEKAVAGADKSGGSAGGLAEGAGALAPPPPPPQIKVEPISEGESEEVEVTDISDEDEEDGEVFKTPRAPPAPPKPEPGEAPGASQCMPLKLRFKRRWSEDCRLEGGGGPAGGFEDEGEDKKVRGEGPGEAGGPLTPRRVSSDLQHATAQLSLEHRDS
# Procedure, shortened: as §1
# ETV3L = target: T7, ETV3L (Homo sapiens, UniProt Q6ZN32 1-361); conditions: protein: recombinant; tags: N-terminal GST; dsDNA, one strand shown
# T7 sequence: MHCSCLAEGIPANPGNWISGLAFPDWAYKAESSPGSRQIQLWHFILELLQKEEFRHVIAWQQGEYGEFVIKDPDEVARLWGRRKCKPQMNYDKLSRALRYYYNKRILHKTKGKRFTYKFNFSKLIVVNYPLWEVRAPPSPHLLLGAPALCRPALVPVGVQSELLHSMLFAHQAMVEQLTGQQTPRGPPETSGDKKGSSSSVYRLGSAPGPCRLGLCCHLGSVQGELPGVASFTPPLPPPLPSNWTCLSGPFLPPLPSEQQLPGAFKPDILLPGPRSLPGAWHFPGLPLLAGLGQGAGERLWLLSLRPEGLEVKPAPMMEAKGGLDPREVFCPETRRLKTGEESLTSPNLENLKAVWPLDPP
# Procedure, shortened: as §1
# ETS2 = target: T8, ETS2 (Homo sapiens, UniProt P15036 1-469); conditions: protein: recombinant; tags: N-terminal GST; dsDNA, one strand shown
# T8 sequence: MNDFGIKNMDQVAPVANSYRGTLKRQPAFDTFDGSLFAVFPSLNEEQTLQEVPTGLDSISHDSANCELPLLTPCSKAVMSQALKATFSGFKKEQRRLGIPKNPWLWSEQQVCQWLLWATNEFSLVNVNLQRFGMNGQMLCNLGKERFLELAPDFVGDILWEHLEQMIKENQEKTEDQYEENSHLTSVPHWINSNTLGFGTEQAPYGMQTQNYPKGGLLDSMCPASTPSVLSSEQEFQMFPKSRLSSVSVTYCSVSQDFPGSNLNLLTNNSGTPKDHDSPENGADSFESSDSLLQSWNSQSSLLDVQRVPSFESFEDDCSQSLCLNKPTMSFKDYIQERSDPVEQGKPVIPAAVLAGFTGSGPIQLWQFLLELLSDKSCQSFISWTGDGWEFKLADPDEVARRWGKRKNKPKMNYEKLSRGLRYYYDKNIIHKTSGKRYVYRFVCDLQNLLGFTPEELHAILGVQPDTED
# Procedure, shortened: as §1
# SPDEF = target: T9, SPDEF (Homo sapiens, UniProt O95238 1-335); conditions: protein: recombinant; tags: N-terminal GST; dsDNA, one strand shown
# T9 sequence: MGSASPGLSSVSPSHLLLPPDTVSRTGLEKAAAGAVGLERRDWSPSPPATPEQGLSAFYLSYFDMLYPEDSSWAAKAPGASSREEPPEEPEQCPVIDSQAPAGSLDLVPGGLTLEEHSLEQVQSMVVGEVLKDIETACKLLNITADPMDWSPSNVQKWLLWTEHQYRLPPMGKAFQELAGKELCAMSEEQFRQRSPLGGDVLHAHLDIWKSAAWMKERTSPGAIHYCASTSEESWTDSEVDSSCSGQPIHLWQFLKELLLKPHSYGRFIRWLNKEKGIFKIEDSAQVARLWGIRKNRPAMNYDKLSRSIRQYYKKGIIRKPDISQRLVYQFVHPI
# Procedure, shortened: as §1
# ETV7 = target: T10, ETV7 (Homo sapiens, UniProt Q9Y603 1-341); conditions: protein: recombinant; tags: N-terminal GST; dsDNA, one strand shown
# T10 sequence: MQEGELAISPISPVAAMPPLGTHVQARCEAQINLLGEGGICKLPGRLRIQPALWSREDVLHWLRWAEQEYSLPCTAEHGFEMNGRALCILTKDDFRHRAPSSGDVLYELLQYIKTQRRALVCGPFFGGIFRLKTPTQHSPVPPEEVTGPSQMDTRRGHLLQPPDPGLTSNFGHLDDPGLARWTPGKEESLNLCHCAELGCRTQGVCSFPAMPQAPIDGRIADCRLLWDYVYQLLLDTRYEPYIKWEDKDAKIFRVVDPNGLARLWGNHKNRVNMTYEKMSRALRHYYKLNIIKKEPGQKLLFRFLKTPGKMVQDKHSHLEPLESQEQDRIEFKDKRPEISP
# Procedure, shortened: as §1
# ELF5 = target: T11, ELF5 (Homo sapiens, UniProt Q9UKW6-2 1-255); conditions: protein: recombinant; tags: N-terminal GST; dsDNA, one strand shown
# T11 sequence: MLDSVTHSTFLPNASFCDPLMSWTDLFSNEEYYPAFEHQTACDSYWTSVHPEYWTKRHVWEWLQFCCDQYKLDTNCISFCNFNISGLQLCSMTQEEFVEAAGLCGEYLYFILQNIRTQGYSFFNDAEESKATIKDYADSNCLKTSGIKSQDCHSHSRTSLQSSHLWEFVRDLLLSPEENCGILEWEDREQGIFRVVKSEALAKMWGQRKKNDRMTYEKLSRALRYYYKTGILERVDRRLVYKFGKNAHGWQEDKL
# Procedure, shortened: as §1
# ETV3 = target: T12, ETV3 (Homo sapiens, UniProt P41162-2 1-143); conditions: protein: recombinant; tags: N-terminal GST; dsDNA, one strand shown
# T12 sequence: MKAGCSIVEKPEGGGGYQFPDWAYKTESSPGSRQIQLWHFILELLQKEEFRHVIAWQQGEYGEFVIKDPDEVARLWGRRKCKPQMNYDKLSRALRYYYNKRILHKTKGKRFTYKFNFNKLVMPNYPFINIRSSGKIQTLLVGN
# Procedure, shortened: as §1
# ETV6 = ETV6 (Homo sapiens, UniProt P41212 1-452); conditions: protein: recombinant; tags: N-terminal GST; dsDNA, one strand shown
# ETV6, sequence (P41212 whole entry): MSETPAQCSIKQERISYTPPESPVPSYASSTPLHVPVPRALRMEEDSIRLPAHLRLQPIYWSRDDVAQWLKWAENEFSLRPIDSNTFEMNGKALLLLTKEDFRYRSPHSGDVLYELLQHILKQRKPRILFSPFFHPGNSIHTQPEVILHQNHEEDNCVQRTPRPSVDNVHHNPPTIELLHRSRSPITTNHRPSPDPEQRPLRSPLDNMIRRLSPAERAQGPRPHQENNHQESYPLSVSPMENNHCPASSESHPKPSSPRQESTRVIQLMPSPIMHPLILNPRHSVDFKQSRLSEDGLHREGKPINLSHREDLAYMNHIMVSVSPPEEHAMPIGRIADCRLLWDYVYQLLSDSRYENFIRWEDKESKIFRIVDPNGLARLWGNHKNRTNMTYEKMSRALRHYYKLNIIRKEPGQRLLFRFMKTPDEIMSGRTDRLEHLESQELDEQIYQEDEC
# Procedure, shortened: as §1
sequence,measurement,setting,value
CTGCTA,binding signal,FEV,"1.47 fold enrichment (6-mer frequency, TF over GST control)"
same,binding signal,ETV5,"1.56 fold enrichment (6-mer frequency, TF over GST control)"
same,binding signal,HSF1,"1.37 fold enrichment (6-mer frequency, TF over GST control)"
same,binding signal,SPIC,"1.5 fold enrichment (6-mer frequency, TF over GST control)"
same,binding signal,ELF4,"1.42 fold enrichment (6-mer frequency, TF over GST control)"
same,binding signal,ELK4,"1.68 fold enrichment (6-mer frequency, TF over GST control)"
same,binding signal,ETV2,"1.49 fold enrichment (6-mer frequency, TF over GST control)"
same,binding signal,ELF3,"1.67 fold enrichment (6-mer frequency, TF over GST control)"
same,binding signal,CRX,"1.36 fold enrichment (6-mer frequency, TF over GST control)"
same,binding signal,ETV1,"1.64 fold enrichment (6-mer frequency, TF over GST control)"
same,binding signal,ERF,"1.49 fold enrichment (6-mer frequency, TF over GST control)"
same,binding signal,ETV3L,"1.38 fold enrichment (6-mer frequency, TF over GST control)"
same,binding signal,ETS2,"1.49 fold enrichment (6-mer frequency, TF over GST control)"
same,binding signal,SPDEF,"1.4 fold enrichment (6-mer frequency, TF over GST control)"
same,binding signal,ETV7,"1.5 fold enrichment (6-mer frequency, TF over GST control)"
same,binding signal,ELF5,"1.43 fold enrichment (6-mer frequency, TF over GST control)"
same,binding signal,ETV3,"1.39 fold enrichment (6-mer frequency, TF over GST control)"
same,binding signal,ETV6,"1.39 fold enrichment (6-mer frequency, TF over GST control)"

# — paper PMC7862700, “An all-to-all approach to the identification of sequence-specific readers for epigenetic DNA modifications on cytosine”
